Test results: the supplement of paper PMC9262897, “Low-cost anti-mycobacterial drug discovery using engineered E. coli” (Nature Communications, 2022)
Counter-ions that a name gives are not always drawn. ± gives the standard deviation of the averaged measurements.

How the values were obtained:
Assay in all cases: growth (OD600 after 10 h); higher = more growth (less inhibition)
[1] = system: E. coli TESEC Alr+ wild-type control; conditions: compound 0.1 mM; raw OD600 reference: median of DMSO wells 0.241, cell-free background 0.041
Protocol: (§1)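 TESEC Mtb Alr E. coli, or the Alr+ wild-type control, in 384-well plates with Prestwick library compounds at 0.1 mM and 1% DMSO, across arabinose induction levels of 1E3 to 1E7 nM. Growth is read as OD600 after 10 h at 37 °C in triplicate biological replicates.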

E. coli TESEC Mtb Alr [2] = conditions: compound 0.1 mM
Protocol: as §1

E. coli TESEC Mtb Asd = conditions: compound 0.1 mM
Protocol: (§2)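 TESEC E. coli strains in which the native enzyme is deleted and replaced by arabinose-inducible Mtb Asd, DapB, CysH or TrpD, each grown in its selective medium. Strains were screened against the Prestwick library at 0.1 mM and 1% DMSO in 384-well format at low and high arabinose induction. Growth is read as OD600 after 10 h in triplicate.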

E. coli TESEC Mtb DapB = conditions: compound 0.1 mM
Protocol: as §2

[3] = system: E. coli TESEC Alr+ wild-type control; conditions: compound 0.1 mM; raw OD600 reference: median of DMSO wells 0.49, cell-free background 0.052
Protocol: (§3)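 TESEC Mtb Alr E. coli (ΔaraC ΔtolC ΔentC Δalr ΔdadX, arabinose-inducible Mtb Alr) or the Alr+ wild-type control strain, grown in defined M9-fructose medium without D-alanine in 96-well plates with Prestwick library compounds at 0.1 mM and 1% DMSO. Low Alr induction is 0.1 µM arabinose and high induction is 10 mM arabinose.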

E. coli TESEC Mtb Alr [4] = conditions: compound 0.1 mM; remark: listed apart in the source
Protocol: as §3

[5] = arabinose 1000 nM, raw OD600 reference: median of DMSO wells 0.294, cell-free background 0.041
[6] = arabinose 10000 nM, raw OD600 reference: median of DMSO wells 0.264, cell-free background 0.041
[7] = arabinose 100000 nM, raw OD600 reference: median of DMSO wells 0.201, cell-free background 0.041
[8] = arabinose 1000000 nM, raw OD600 reference: median of DMSO wells 0.193, cell-free background 0.041
[9] = arabinose 10000000 nM, raw OD600 reference: median of DMSO wells 0.146, cell-free background 0.041
[10] = arabinose induction (level): High, raw OD600 reference: median of DMSO wells 0.331, cell-free background 0.041
[11] = arabinose induction (level): Low, raw OD600 reference: median of DMSO wells 0.417, cell-free background 0.041
[12] = arabinose induction (level): High, raw OD600 reference: median of DMSO wells […], cell-free background 0.041
[13] = arabinose induction (level): Low, raw OD600 reference: median of DMSO wells 0.227, cell-free background 0.041
[14] = arabinose 100 nM, raw OD600 reference: median of DMSO wells 0.413, cell-free background 0.052
[15] = arabinose 10000000 nM, raw OD600 reference: median of DMSO wells […], cell-free background 0.052

Structure (SMILES)	growth [1]	growth (E. coli TESEC Mtb Alr [2]; [5])	growth (E. coli TESEC Mtb Alr [2]; [6])	growth (E. coli TESEC Mtb Alr [2]; [7])	growth (E. coli TESEC Mtb Alr [2]; [8])	growth (E. coli TESEC Mtb Alr [2]; [9])	growth (E. coli TESEC Mtb Asd; [10])	growth (E. coli TESEC Mtb Asd; [11])	growth (E. coli TESEC Mtb DapB; [12])	growth (E. coli TESEC Mtb DapB; [13])	growth [3]	growth (E. coli TESEC Mtb Alr [4]; [14])	growth (E. coli TESEC Mtb Alr [4]; [15])
CC(=O)O[C@H]1C[C@@H]2CC[C@@H]3[C@H](CC[C@@]4(C)[C@H]3C[C@H]([N+]3(C)CCCCC3)[C@@H]4OC(C)=O)[C@@]2(C)C[C@@H]1N1CCCCC1 [Vecuronium bromide]	0.0818 ± 0.00093	0.0791 ± 0.0015	0.0482 ± 0.00074	0.07643 ± 0.00021	0.0518 ± 0.0023	0.07727 ± 0.00072	0.136 ± 0.0039	0.124 ± 0.0035	0.172 ± 0.019	0.216 ± 0.022	0.23 ± 0.013	0.396 ± 0.0098	0.0791 ± 0.0096
CC(=O)OCC(=O)[C@@]1(OC(C)=O)[C@@H](C)C[C@H]2[C@@H]3C[C@H](F)C4=CC(=O)C=C[C@]4(C)[C@@]3(F)[C@@H](O)C[C@@]21C [Diflorasone Diacetate]	0.159 ± 0.0032	0.178 ± 0.0085	0.162 ± 0.0026	0.194 ± 0.014	0.112 ± 0.0026	0.17 ± 0.0046	0.263 ± 0.03	0.228 ± 0.008	0.198 ± 0.03	0.221 ± 0.0089	0.398 ± 0.015	0.394 ± 0.014	0.289 ± 0.0096
C=C1C(=O)O[C@H]2[C@H]1CC/C(C)=C/CC[C@@]1(C)O[C@@H]21 [Parthenolide]	0.157 ± 0.0041	0.303 ± 0.0032	0.27 ± 0.0042	0.232 ± 0.014	0.185 ± 0.0044	0.157 ± 0.0078	0.155 ± 0.0046	0.269 ± 0.036	0.2 ± 0.0037	0.224 ± 0.022	0.488 ± 0.038	0.404 ± 0.013	0.316 ± 0.02
CN(C)CCOC1=Cc2ccccc2Sc2ccc(Cl)cc21 [Zotepine]	0.179 ± 0.011	0.186 ± 0.0076	0.177 ± 0.0016	0.215 ± 0.0073	0.0636 ± 0.0007	0.0782 ± 0.003	0.168 ± 0.0075	0.127 ± 0.018	0.171 ± 0.019	0.1696 ± 0.0015	0.0664 ± 0.019	0.41 ± 0.0042	0.0544 ± 0.0015
CC1CNc2c(cccc2S(=O)(=O)N[C@@H](CCCNC(=N)N)C(=O)N2CC[C@@H](C)C[C@@H]2C(=O)O)C1 (stereo partly drawn) [Argatroban]	0.211 ± 0.0062	0.288 ± 0.0078	0.257 ± 0.0085	0.222 ± 0.014	0.182 ± 0.012	0.144 ± 0.0053	0.348 ± 0.096	0.395 ± 0.048	0.181 ± 0.0099	0.197 ± 0.016	0.429 ± 0.019	0.404 ± 0.011	0.369 ± 0.016
CCOC(=O)[C@H](CCc1ccccc1)N[C@@H](C)C(=O)N1Cc2ccccc2C[C@H]1C(=O)O [Quinapril HCl]	0.218 ± 0.012	0.29 ± 0.0069	0.2807 ± 0.0024	0.155 ± 0.012	0.21 ± 0.0061	0.144 ± 0.0052	0.246 ± 0.03	0.403 ± 0.052	0.155 ± 0.012	0.165 ± 0.0056	0.477 ± 0.15	0.384 ± 0.015	0.309 ± 0.011
CC(=O)N[C@@H](CC(=O)N[C@@H](CCC(=O)O)C(=O)O)C(=O)O [Spaglumic acid]	0.237 ± 0.0082	0.289 ± 0.013	0.284 ± 0.015	0.197 ± 0.0095	0.198 ± 0.0026	0.143 ± 0.0028	0.227 ± 0.021	0.426 ± 0.026	0.211 ± 0.021	0.216 ± 0.027	0.522 ± 0.037	0.434 ± 0.0089	0.327 ± 0.0062
Nc1nc2c(ncn2COC(CO)CO)c(=O)[nH]1 [Ganciclovir]	0.236 ± 0.0046	0.283 ± 0.0092	0.2718 ± 0.0013	0.202 ± 0.023	0.183 ± 0.003	0.136 ± 0.0066	0.314 ± 0.011	0.411 ± 0.019	0.21 ± 0.023	0.245 ± 0.013	0.473 ± 0.057	0.417 ± 0.016	0.365 ± 0.0063
CN1CCN(C2=Nc3cc(Cl)ccc3Nc3ccccc32)CC1 [Clozapine]	0.156 ± 0.008	0.206 ± 0.0044	0.242 ± 0.0072	0.178 ± 0.011	0.1 ± 0.0026	0.154 ± 0.0034	0.143 ± 0.018	0.293 ± 0.0055	0.17 ± 0.0049	0.205 ± 0.0082	0.502 ± 0.044	0.41 ± 0.0084	0.32 ± 0.011
CCOC(=O)OC(C)OC1=C(C(=O)Nc2ccccn2)N(C)S(=O)(=O)c2ccccc21 (stereo not drawn) [Ampiroxicam]	0.228 ± 0.015	0.27 ± 0.0052	0.255 ± 0.0083	0.183 ± 0.018	0.165 ± 0.007	0.157 ± 0.0076	0.237 ± 0.034	0.339 ± 0.033	0.206 ± 0.024	0.266 ± 0.048	0.582 ± 0.1	0.415 ± 0.01	0.293 ± 0.019
CN(C)CCC=C1c2ccccc2C=Cc2ccccc21 [Cyclobenzaprine hydrochloride]	0.1703 ± 0.0014	0.204 ± 0.016	0.247 ± 0.011	0.172 ± 0.011	0.0898 ± 0.0029	0.125 ± 0.0031	0.161 ± 0.0091	0.262 ± 0.022	0.175 ± 0.011	0.203 ± 0.027	0.5608 ± 0.002	0.401 ± 0.0064	0.231 ± 0.018
Nc1nc(N)nc(-c2cc(Cl)ccc2Cl)n1 [Irsogladine maleate]	0.238 ± 0.0051	0.298 ± 0.013	0.2393 ± 0.0018	0.207 ± 0.011	0.173 ± 0.0041	0.143 ± 0.0066	0.297 ± 0.072	0.406 ± 0.025	0.197 ± 0.019	0.211 ± 0.017	0.589 ± 0.1	0.402 ± 0.0076	0.357 ± 0.0079
O=c1cc(-c2ccc(O)c(O)c2)oc2cc(O)cc(O)c12 [Luteolin]	0.05467 ± 0.00021	0.0562 ± 0.0013	0.05 ± 0.0007	0.05233 ± 0.00025	0.0567 ± 0.0052	0.0518 ± 0.0022	0.0806 ± 0.023	0.063 ± 0.0053	0.0614 ± 0.0012	0.0607 ± 0.002	0.174 ± 0.18	0.152 ± 0.019	0.0574 ± 0.0016
NCc1ccccc1CC(=O)N[C@@H]1C(=O)N2C(C(=O)O)=C(CSc3nnnn3CC(=O)O)CS[C@H]12 [Ceforanide]	0.3 ± 0.0032	0.324 ± 0.0083	0.167 ± 0.0036	0.238 ± 0.016	0.161 ± 0.0024	0.206 ± 0.0071	0.244 ± 0.01	0.315 ± 0.033	0.182 ± 0.012	0.242 ± 0.012	0.501 ± 0.055	0.108 ± 0.033	0.303 ± 0.024
C[N+](C)(CCOc1ccccc1)Cc1ccccc1.O=C([O-])c1cc2ccccc2cc1O [Bephenium hydroxynaphthoate]	0.175 ± 0.0073	0.266 ± 0.017	0.207 ± 0.0049	0.203 ± 0.0078	0.104 ± 0.0033	0.134 ± 0.0047	0.486 ± 0.047	0.365 ± 0.069	0.176 ± 0.046	0.216 ± 0.019	0.509 ± 0.023	0.381 ± 0.016	0.263 ± 0.0088
Cc1ccccc1C(OCCN(C)C)c1ccccc1 (stereo not drawn) [Orphenadrine hydrochloride]	0.208 ± 0.013	0.26 ± 0.024	0.266 ± 0.015	0.189 ± 0.0084	0.148 ± 0.0039	0.159 ± 0.0037	0.18 ± 0.015	0.383 ± 0.063	0.19 ± 0.0094	0.241 ± 0.021	0.463 ± 0.043	0.412 ± 0.013	0.321 ± 0.029
